PubChem BioAssay AID1626 (SRMLSC, 2009)
Among all 220,000 compounds or so, about 2,000 (0.91%) were called active. About 2% were inconclusive and are not listed. These entries were drawn from the full list. Entries with a potency or affinity are not part of this list. A number with no mark means an inactive call. Rule as the data show it: inconclusive = inhibition above about 80% without an active follow-up result; inactive = below that; test concentration not stated here.

experiment: M. tuberculosis H37Rv growth inhibitors, H37Rv strain (AID 1626); details: hits give high values, concentration not given here;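 also: bacteria incubated seven days before Alamar blue readout; 0% = bacteria only wells and 100% = bacteria with antibiotic wells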

| Structure (SMILES) | inhibition |
| --- | --- |
| CN(C)c1nc(N)nc(CSc2nnnn2-c2ccc(F)cc2)n1 | -2.97% |
| CC(=O)c1ccc(OC(=O)c2ccc(Br)o2)cc1 | -1.59% |
| CCCOc1ccc(OC(=O)c2ccc(Br)o2)cc1 | 3.47% |
| CCC(=O)NCCc1nc2ccccc2n1Cc1ccccc1 | -11.3% |
| CCC(=O)Nc1nonc1-c1nc2ccccc2n1Cc1ccccc1 | 22.2% |
| CCC(=O)NCCc1nc2ccccc2n1Cc1ccc(C)cc1 | -3.53% |
| CCC(=O)Nc1nc2ccccc2n1CCN(C)C | 0.79% |
| CCC(=O)Nc1nc2ccccc2n1CCN(CC)CC | -1.49% |
| CC(=O)NCCc1nc2ccccc2n1Cc1ccc(Cl)cc1 | -2.45% |
| NCCNC(=O)Cc1cccc(NC(=O)Cc2ccc(Nc3ncnc4c3ncn4[C@@H]3O[C@H](CO)[C@@H](O)[C@H]3O)cc2)c1 | 10.9% |
| COc1ccc(C(=O)c2ccc3oc(-c4ccc(OC)cc4)c(C#CCCO)c3c2)cc1 | 6.95% |
| Cc1ccccc1NC(=O)c1ccc(F)c(S(=O)(=O)N2CCCCC2)c1 | -2.34% |
| CCn1cc(Br)c(C(=O)Nc2ccc(F)c(Cl)c2)n1 | -11.6% |
| CCOCCCNC(=O)c1ccc(NC(C)=O)cc1 | -8.03% |
| CC(=O)C1=C(O)C(=O)N(C)C1c1ccccc1F (stereo not given) | 0.41% |
| CN(C[C@H](Cc1ccccc1)N(C[C@H](CC1CCCCC1)N(CCc1ccccc1)N=O)N=O)N=O | -1.37% |
| CC(C)Sc1ncc(S(=O)(=O)c2ccccc2)c(=O)[nH]1 | -2.21% |
| CCCCn1c(O)c(C(C)=Nc2ccc3c(c2)CCC3)c(=O)[nH]c1=O | 7.92% |
| C=CCn1c(O)c(C(C)=Nc2ccc(C(=O)O)cc2)c(=O)[nH]c1=O | -11.5% |
| C=CCn1c(O)c(C(C)=Nc2ccc(NC(C)=O)cc2)c(=O)[nH]c1=O | -0.17% |
| CCCCn1c(O)c(C(CC)=Nc2ccc(C(=O)O)cc2)c(=O)[nH]c1=O | -1.19% |
| C=CCn1c(O)c(C(C)=Nc2ccc3c(c2)CCC3)c(=O)[nH]c1=O | 54.5% |

| Structure (SMILES) | inhibition |
| --- | --- |
| CCCCn1c(O)c(C(CC)=Nc2ccc3c(c2)CCC3)c(=O)[nH]c1=O | 74.9% |
| CCCCn1c(O)c(C(C)=Nc2ccc(C(=O)O)cc2)c(=O)[nH]c1=O | -16.2% |
| CCCCn1c(O)c(C(CC)=Nc2ccc(OC)cc2OC)c(=O)[nH]c1=O | -1.05% |
| O=C(O)CC(CNS(=O)(=O)c1cccc2nsnc12)c1ccccc1 (stereo not given) | 2.51% |
| O=C1CC(c2nc3ccccc3[nH]2)CN1c1cccc(C(F)(F)F)c1 (stereo not given) | 2.87% |
| CN1CCN(C(=S)c2ccc(-c3cccc(Cl)c3Cl)o2)CC1 | 2.93% |
| Nc1c(Cl)ncnc1N/N=C/c1cccnc1 | 3.93% |
| Cn1c(N2CCOCC2)cc(=O)n(C)c1=O | -3.19% |
| COc1ccc(CCNC(=O)CSCc2ccc([N+](=O)[O-])cc2)cc1OC | -5.73% |
| CCN(CC)c1ccc(C(=O)OCC(=O)Nc2ccc3[nH]c(=O)[nH]c3c2)cc1 | 6.23% |
| O=C(Nc1ccc(Br)cc1)C1CCCN(S(=O)(=O)c2cccnc2)C1 (stereo not given) | -3.26% |
| C=CCn1c(CNC(=O)c2ccco2)nnc1SCC(=O)Nc1cccc(F)c1 | 2.84% |
| CCn1c(SCc2nc3ccccc3c(=O)[nH]2)nc2ccccc21 | 11.6% |
| COc1ccc2nc(N3CCC(O)CC3)c(C#N)cc2c1 | 1.43% |
| COc1ccc2cc(C#N)c(N3CCN(C(=O)c4ccccc4C)CC3)nc2c1 | 7.93% |
| CC(C)CCNC(=O)CCn1c(=S)oc2ccccc21 | -7.67% |
| CC(=O)c1ccc(NC(=O)C(C)N2CCN(C/C=C/c3ccccc3)CC2)cc1 (stereo not given) | 53.1% |
| Fc1ccc(CSc2nnc(-c3cccnc3)n2Cc2ccco2)cc1 | -3.79% |
| CCCc1nc2c(sc3nc4c(cc32)COC(C)(C)C4)c(=O)n1Cc1ccco1 | -1.51% |
| CCCCOC(=O)Nc1sc2c(c1C(=O)OC)CCC2 | -0.74% |
| S=c1[nH]nc(CSCc2ccccc2Cl)n1C1CCCCC1 | 4.24% |
| C#CCOCCOCCOCCNc1nc(N2CCOCC2)nc(N2CCN(C(=O)[C@H](Cc3cc4ccccc4[nH]3)n3cc([C@@H](N)CC(C)C)nn3)CC2)n1 | -3.36% |

| Structure (SMILES) | inhibition |
| --- | --- |
| C#CCOCCOCCOCCNc1nc(N2CCN(C(=O)[C@H]([C@@H](C)CC)n3cc([C@@H](N)CC(C)C)nn3)CC2)nc(N2CCN(C(=O)[C@H](Cc3cc4ccccc4[nH]3)n3cc([C@@H](N)CC(C)C)nn3)CC2)n1 | 33.5% |
| C#CCOCCOCCOCCNc1nc(N2CCN(C(=O)[C@H]([C@@H](C)CC)n3cc([C@@H](N)CC(C)C)nn3)CC2)nc(N2CCN(C(=O)[C@H](Cc3cc4ccccc4[nH]3)n3cc([C@@H](N)C(C)CC)nn3)CC2)n1 (stereo not given in full) | 45.6% |
| C#CCOCCOCCOCCNc1nc(N2CCN(C(=O)[C@H](Cc3cc4ccccc4[nH]3)n3cc(C(N)CC(C)C)nn3)CC2)nc(N2CCN(C(=O)[C@H](CCC(=O)O)n3cc(C(N)[C@H](C)CC)nn3)CC2)n1 (stereo not given in full) | -7.16% |
| C#CCOCCOCCOCCNc1nc(N2CCOCC2)nc(N2CCN(C(=O)[C@H](Cc3cc4ccccc4[nH]3)n3cc([C@@H](N)Cc4ccc(O)cc4)nn3)CC2)n1 | 52% |
| C#CCOCCOCCOCCNc1nc(N2CCN(C(=O)[C@H](CCCCN)n3cc([C@@H](N)CC(C)C)nn3)CC2)nc(N2CCN(C(=O)[C@H](Cc3cc4ccccc4[nH]3)n3cc([C@@H](N)Cc4ccc(O)cc4)nn3)CC2)n1 | 59% |
| CCOC(=O)C1CCN(C(=O)COc2ccc(S(=O)(=O)N3CCCC3)cc2C)CC1 | 8.86% |
| N/C(=N\c1nc2c(c(=O)[nH]1)CCCC2)Nc1ccc(Oc2ccccc2)cc1 | 18% |
| Cn1c(=O)c2c(nc(CN3CCC(C(N)=O)CC3)n2Cc2c(Cl)cccc2Cl)n(C)c1=O | -2.69% |
| O=C(/C=C/c1ccc(F)cc1)N1CCCN(C(=O)/C=C/c2ccc(F)cc2)CC1 | 10.8% |
| Cc1ccc(/C=C/C(=O)N2CCN(c3ccc(F)cc3)CC2)o1 | -2.28% |
| CCOCCn1c(SCC)nc2c1c(=O)[nH]c(=O)n2C | -10.1% |
| Cc1cc(C)n(-c2nnc(C)c(=O)[nH]2)n1 | -3.09% |
| Cc1cc(C)nc(-n2nc(C)c(Oc3ccccc3O)c2C)n1 | -0.16% |
| COc1ccc(Nc2nc(C)cc(=O)[nH]2)cc1 | -16.4% |
| Cc1cc(Nc2ccc(Cl)cc2)n(-c2cccc(Cl)c2)n1 | 4.87% |
| Cc1cc(C)n(-c2nc(O)cc(=O)[nH]2)n1 | -5.24% |
| Cc1nn(-c2ccccn2)c(C)c1Oc1ccccc1O | 7.63% |
| Cc1ccc(OCC(=O)Nc2ccc(Cl)cc2C(=O)c2ccccc2)cc1 | -2.12% |
| CCOc1ccc(CNC(=S)N/N=C\c2ccc([N+](=O)[O-])cc2)cc1 | 2.73% |
| O=C(NCC(c1ccco1)N1CCCCC1)C(c1ccccc1)c1ccccc1 (stereo not given) | 2.31% |
| CC(Oc1ccc(Cl)cc1Cl)c1ccnc2nc(N3CCOCC3)nn12 (stereo not given) | 7.65% |
| CCOc1ccccc1NC1c2ccccc2C(=O)N1Cc1ccco1 (stereo not given) | 11.3% |

| Structure (SMILES) | inhibition |
| --- | --- |
| O=C1c2ccccc2C(Nc2ccc(S(=O)(=O)N3CCCCC3)cc2)N1Cc1ccco1 (stereo not given) | 2.32% |
| O=C1c2ccccc2C(Nc2ccc3nc(-c4cccnc4)[nH]c3c2)N1Cc1ccco1 (stereo not given) | 44% |
| COc1ccc(NC2c3ccccc3C(=O)N2Cc2ccco2)cc1OC (stereo not given) | 8.29% |
| CCOC(=O)CNC(=O)CSc1nnc(-c2ccc(OC)cc2)n1CC | -3.53% |
| O=C(c1ccco1)N1CCN(Cc2nc(Cc3ccccc3)no2)CC1 | -8.56% |
| C#CCn1c(-c2ccccc2)ccc(C#N)c1=O | 8.84% |
| CCn1c(-c2ccccc2)ccc(C#N)c1=O | -9.1% |
| CS(=O)(=O)N(CC(=O)Nc1cccc(Cl)c1Cl)c1ccccc1 | -0.62% |
| O=C(COC(=O)c1ccc(=O)[nH]c1)Nc1cccc(S(=O)(=O)N2CCOCC2)c1 | 9.81% |
| CC1CCC/C(=N/NC(=O)c2ccccc2-n2cccc2)C1 (stereo not given) | -3.77% |
| COc1ccc(-n2c(C)cc(/C=C3\C(=O)NN(c4ccccc4)C3=O)c2C)cc1 | 12.4% |
| Cc1sc2nc(CN(C(=O)NC3CCCCC3)C3CCCCC3)[nH]c(=O)c2c1C | 3.17% |
| CC(=O)N(Cc1nc2sc(C)c(C)c2c(=O)[nH]1)C1CCCC1 | -8.34% |
| O=C(Nc1ccncc1)c1ccc(NS(=O)(=O)c2cccc(F)c2)cc1 | 7.32% |
| NC(N)=N/N=C/c1ccccc1 | 12.3% |
| CCN(Cc1ccccc1)c1ccc(/C=N/N2CCOCC2)cc1 | 2.24% |
| Cc1ccccc1CN1C[C@@H]2C[C@@H](c3cn[nH]c3-c3ccccc3)N3CCC[C@@]23C1=O | -6.92% |
| O=C(Nc1ccn(Cc2c(F)c(F)cc(F)c2F)n1)c1ccc(COc2ccc(Cl)cc2Cl)o1 | 4.49% |
| O=C(Nc1ccn(Cc2ccccc2F)n1)c1ccc(COc2cc(Cl)ccc2Cl)o1 | 10.4% |
